The campaign covered roughly 53,000 sequences. About 3,700 (7%) were called active.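 Rule for the calls: active = gene knockdowns whose robust z-score for IL-1 alpha signal is at least 2 or at most -2, so actives lie on both sides; inactive = the rest.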 Shown is part of a subset that was picked to be rich in actives.

The nature of this assay: Components of the Cytosolic LPS Sensing Pathway: Gene Identification via Genome-wide siRNA Screen.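 Note: robust z of the log signal after scaling to non-targeting control siRNA wells of the plate.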 The following applies: RAW264.7 macrophages, IL-1a HTRF, actives lie on both sides, screened at 100 nM (by protocol), cells primed 5 h with Pam3CSK4 first. The method, boiled down: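 Read-out: IL-1a HTRF on supernatant, divided by plate negative-control median ×100, log-transformed and converted to robust z-score. Cells were RAW264.7 given 100 nM siRNA, Pam3CSK4-primed 5 hours, then LipidA-transfected 24 hour.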
As to CCCGGUAUUAAAUUUAAUGTT against Aox4, the z-score was 0.807 (inactive). Under GGGCAAGUUCCAUCUCCUUTT against Cdc42ep2 stands -2.2 (active). The figure for GGAAAAGGUGGCCUACACATT against Rhox11 is -1.7 (inactive); for GGGUGUUCCAGAAGUAUCUTT against Lars2 it is -1.76 (inactive).

CGAUACACUGGUGCCCUAUTT against Tmem201: the z-score is -0.158 (inactive).

With GGUUUUGCACAGCAUUGGUTT against Efna1, the z-score was -1.02 (inactive). As for GGAAGAAUCCACUUUGAACTT against Chil4, the z-score is 0.048 (inactive).

Turning to “GGAAAAAAGCCUCAUCGGATT against Wdr63”, the z-score is 0.676 (inactive). Turning to GGAAAAAGCUGUGAUACUUTT against Hspbap1, the z-score was -0.895 (inactive). The figure for GCAUACCCUAUUUAGUUUUTT against Gpr33 is -0.00896 (inactive); for GGAGUUCACCAGCUACCAATT against Myoz3 it is -0.537 (inactive); for GGAAGUGGCUUUUUAUCAGTT against Arhgap6 it is 2.05 (active).

For the sequence GGCGGUUAAUGACAAGAACTT against Sdk2, the z-score was -0.0303 (inactive). As for GCAGAUCAAAUUUAGCUGATT against Wwc2, the z-score is 0.266 (inactive). Consider GGUUUUUGUUAAGGUCAAUTT against Abca16, for which the z-score was 0.209 (inactive). The figure for GGUUAUCAUGAGGCCUUGGTT against Olfr1339 is -2.38 (active); for GGUUGCAUUGUAGGGUUGGTT against Olfr129 it is 0.221 (inactive). For the sequence GGGAGCCAUUUUUACAGACTT against Ffar4, the z-score was 0.405 (inactive). Under CCUGGUGUUCGUGUACCUGTT against Cdk5r2 stands 3.1 (active); under GGACAAGAAUAAGUACAACTT against Rpl5, -0.918 (inactive).

Regarding GCGAUGAGAUUGUUGCUGUTT against Ttc33, the z-score was 2.32 (active). As to GGAUUGUUUAUCUGUCUUCTT against Cyp3a44, the z-score was -1.05 (inactive).

Take GCUCAACCCAUUCUUUGAUTT against Cep295nl: the z-score is 0.407 (inactive). The figure for GGAAUUUCAGGAGAUACUGTT against C1qtnf12 is -1.04 (inactive); for CCUGUGCUCUGAGUUUGGCTT against Tmem270 it is 0.00319 (inactive).

In the case of GAACAUGGAAAGCAGCAUUTT against Lce1m, the z-score was -0.757 (inactive). As for CCUUGUGUAUGAAAUACUUTT against Taf1b, the z-score is -0.282 (inactive).

On to GCUGGACCCACACAAAAAGTT against Rhbdl3, for which the z-score was -0.0513 (inactive). For the sequence CGUCAUGCAUUUUUCUAAATT against Trim24, the z-score is 0.489 (inactive).

Turning to CCAAGAUUCGGUUUUGCUUTT against Trerf1, the z-score was -0.33 (inactive).

The record behind these values is PubChem BioAssay AID1508600 (Functional Genomics Laboratory (NCATS/FGL), 2020).
